This passage reports activity change results from PubChem BioAssay AID651725 (National Center for Advancing Translational Sciences (NCATS), 2012).

In all, about 360,000 compounds went through this assay and about 2,000 (0.56%) were called active. About 2% were inconclusive and are not listed. The sample as a whole holds a higher share of actives than the screen did. Values without a mark were called inactive. No stated cut-off is given here; in the data, active means activity change below about -65%; inconclusive means mostly about -30% to -63%; inactive means weaker than that.
On the % scale 0 is the no-effect control and ±100 the full control effect.

The test deals with Homeobox protein SIX1 (Homo sapiens) + Protein phosphatase EYA2 (Homo sapiens) (UniProt Q15475+O00167). Nature of the test: qHTS Assay for Inhibitors of the Six1/Eya2 Interaction. Conditions: AlphaScreen GST-Six1/His-Eya2 binding, biochemical; active compounds read low. The method in brief: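 AlphaScreen with GST-Six1 and His-Eya2 (5X mix: 250 nM and 500 nM), glutathione donor and nickel acceptor beads; buffer 50 mM Tris pH 8.0, 300 mM NaCl, 1 mM TCEP; 1 h at 37 C in the dark.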
Sequence of Homeobox protein SIX1 (Homo sapiens) + Protein phosphatase EYA2 (Homo sapiens) (O00167 whole entry, looked up): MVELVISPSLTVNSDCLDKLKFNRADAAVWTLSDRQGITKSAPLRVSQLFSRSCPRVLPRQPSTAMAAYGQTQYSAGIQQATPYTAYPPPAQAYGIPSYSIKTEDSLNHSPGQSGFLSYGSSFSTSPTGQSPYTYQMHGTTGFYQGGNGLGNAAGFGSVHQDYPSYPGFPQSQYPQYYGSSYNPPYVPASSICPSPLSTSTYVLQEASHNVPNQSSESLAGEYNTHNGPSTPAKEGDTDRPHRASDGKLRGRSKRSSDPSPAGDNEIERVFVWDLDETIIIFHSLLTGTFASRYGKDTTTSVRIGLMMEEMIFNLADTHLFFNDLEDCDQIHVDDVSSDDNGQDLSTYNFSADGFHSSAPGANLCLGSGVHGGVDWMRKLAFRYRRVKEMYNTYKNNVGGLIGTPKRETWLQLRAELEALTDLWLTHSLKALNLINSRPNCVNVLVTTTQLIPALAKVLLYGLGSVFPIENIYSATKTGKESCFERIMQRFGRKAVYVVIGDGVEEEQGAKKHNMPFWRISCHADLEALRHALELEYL
Sequence of Homeobox protein SIX1 (Homo sapiens) + Protein phosphatase EYA2 (Homo sapiens) (Q15475 whole entry, looked up): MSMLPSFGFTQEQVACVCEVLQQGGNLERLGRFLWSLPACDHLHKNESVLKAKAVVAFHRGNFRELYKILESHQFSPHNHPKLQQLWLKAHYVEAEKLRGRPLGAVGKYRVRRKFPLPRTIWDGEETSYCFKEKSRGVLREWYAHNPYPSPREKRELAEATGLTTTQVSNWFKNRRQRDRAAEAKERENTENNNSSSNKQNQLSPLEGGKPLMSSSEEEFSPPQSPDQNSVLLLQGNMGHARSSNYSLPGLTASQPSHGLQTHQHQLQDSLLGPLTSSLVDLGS
In general terms: qHTS replaces the single test concentration by a dilution series.
For `Cc1cc(NC(=O)[C@H](C)NC(=O)c2ccco2)ccc1Br`, the activity change is 0.811%.

As for `Cc1cc([N+](=O)[O-])c(NC2CCCCC2)c([N+](=O)[O-])c1`, the activity change is -69.3% (active).

Turning to `CCCNC(=O)C[C@@H]1CC[C@@H]2[C@H](COC[C@H](O)CN2C(=O)c2cc(Cl)cc(Cl)c2)O1`, the activity change was 9.3%.

On to `CC(NC(=O)c1ccco1)C(=O)Nc1nc(-c2ccccn2)cs1` (configuration not stated), for which the activity change was -83.1% (active).

Turning to `Cc1ccc(S(=O)(=O)N[C@H]2CCC[C@@H]2O)cc1`, the activity change is 7.33%.

Turning to `COc1ccc(C(C(=O)Nc2c(C)cccc2C)N2CCN(c3ccc(C)cc3)CC2)cc1` (configuration not stated), the activity change is -4.54%.

Consider `COC(=O)c1ccc2nc(-c3ccccc3)c(Cc3ccc(OC)cc3C)n2c1`, for which the activity change was 0.0747%.

`O=C1NC[C@@H](CCCCN2CCN(CCc3ccc(O)cc3)C(=O)C2=O)N(CC2CCCCC2)C1=O`: the activity change is 3.55%.

As to `CC(=NNC(=S)N1CCCCCC1)c1ccccn1`, the activity change is -88.5% (active).

For `COC(=O)[C@]12CCCCC=C1N(Cc1ccco1)C(=O)[C@H](CC(=O)NCCCCc1ccccc1)C2`, the activity change is -13.7%.

As to `Cc1ccc(Nc2ncnc3c2cnn3C)c(C)c1`, the activity change was 8.85%.

Turning to `C=CCC[C@H](CCCCC)OC(=O)/C=C/[C@H](O)[C@@H](O)C[C@@H](O)CC=C`, the activity change was 9.69%.

`FC(F)(F)c1cccc(-c2nc3ccccc3n2C(c2ccccc2)c2nc3ccccc3[nH]2)c1` (configuration not stated): the activity change was -13.3%.

In the case of `Cc1cc(C(=O)N/N=C/c2cc([N+](=O)[O-])cc(C)c2O)n[nH]1`, the activity change is -77.5% (active).

Consider `CCOc1cc(/C=N/NC(=O)c2cccc(S(=O)(=O)N3CCOCC3)c2)ccc1OCC(=O)N(C)C`, for which the activity change is -8.33%.

On to `Cn1c(CNc2nc(-c3ccccc3)cs2)nnc1SCC(=O)c1ccccc1`, for which the activity change is -73.7% (active).

Regarding `COc1cc(CC(=O)N2CCC(n3nccc3NC(=O)C3CC3)CC2)cc(OC)c1OC`, the activity change is -0.446%.

For the compound `Cc1nc(CN(C)C(=O)CC2C(=O)NCCN2Cc2ccc(F)cc2)cs1` (configuration not stated), the activity change was 6.54%.

For the compound `C/C(=N/NC(=O)c1ccn(C)n1)c1ccncc1`, the activity change was 5.19%.

Take `O=c1[nH]c2ccccc2n2c(-c3ccccc3)nnc12`: the activity change is -65.3% (active).

For the compound `O=C1c2cccc3cccc(c23)C(=O)N1CCCCCc1n[nH]c(=S)o1`, the activity change was -80.1% (active).

Consider `Cc1c(NC(=O)CSc2nnnn2-c2ccc(C(=O)O)cc2)c(=O)n(-c2ccccc2)n1C`, for which the activity change was 5.09%.

As for `COC(=O)C[C@H]1C=C[C@@H](NS(=O)(=O)c2ccc(C)cc2)[C@@H](CO)O1`, the activity change is -7.03%.

For `CCN(CC)CCOc1ccc2c(c1)C(=NNC(=O)c1ccccn1)c1cc(OCCN(CC)CC)ccc1-2`, the activity change is -74.3% (active).

For the compound `Cc1nccn1-c1ccc(NC(=O)[C@H]2O[C@@H](n3ccc(=O)[nH]c3=O)[C@H](O)[C@@H]2O)cc1`, the activity change was 1.11%.

For the compound `Cc1ccc2cccc([N+](=O)[O-])c2n1`, the activity change was -20.1%.

For the compound `O=C(CNC(=O)c1cccnc1)N/N=C/c1cc(Br)c(O)c(Br)c1`, the activity change was -6.06%.

Take `C/C(=N\NC(=O)c1ccccc1F)c1ccccn1`: the activity change was -91.6% (active).

With `COc1ccc(OC)c(CN2C(=O)CCC2(C)c2nnnn2Cc2ccccc2)c1` (configuration not stated), the activity change was 0.523%.

In the case of `O=C(Oc1cccc(C(=S)N2CCOCC2)c1)c1cccc(Cl)c1`, the activity change was -18.4%.

For the compound `O=C1NC[C@H](CCCCN2CCN(CCc3ccccc3)C(=O)C2=O)N(CC2CCCCC2)C1=O`, the activity change is -4.53%.

In the case of `Cc1cccc(C)c1NC(=O)C(c1ccc(C(F)(F)F)cc1)n1c(=O)c(-c2ccco2)nc2ccccc21` (configuration not stated), the activity change was -0.0756%.

Turning to `CCCCCNC(=O)C1C(=O)Nc2ccccc2C(=O)N1C(C)(C)C` (configuration not stated), the activity change was 1.59%.

Turning to `CC(=NNC(=O)c1ccc2nc[nH]c2c1)c1ccc(Br)cc1`, the activity change was 0.936%.

Regarding `CCOc1ccc(-n2c(O)c(/C=N/Nc3nnc(C)c(=O)[nH]3)c3ccccc3c2=O)cc1`, the activity change is -93.7% (active).

On to `CC(=O)C[C@@H]1OC[C@H](CO)N1S(=O)(=O)c1ccc(C)cc1`, for which the activity change is 7.41%.

Regarding `NC(=S)NN=Cc1ccc(OC(=O)COc2cc(Cl)c(Cl)cc2Cl)cn1`, the activity change is -93.5% (active).

On to `COc1ccc(C(=O)C(OP(=O)(OC)OC)c2ccccc2OC)cc1` (configuration not stated), for which the activity change was 2.49%.

Regarding `CC1(C(=O)NCc2ccccc2)CN(S(C)(=O)=O)CC(=O)N1CC(F)(F)F` (configuration not stated), the activity change was 2.8%.

Take `COCCNC(=O)C1C(=O)Nc2ccccc2C(=O)N1c1ccc2c(c1)OCCO2` (configuration not stated): the activity change was 7.33%.

With `CO[C@@H]1CN(C)C(=O)c2cc(NC(=O)Nc3cc(F)ccc3F)ccc2OC[C@H](C)N(C(=O)c2ccccn2)C[C@@H]1C`, the activity change was -5.82%.

Regarding `CCc1ccc(Oc2coc3cc(OC(=O)c4cc5ccccc5oc4=O)ccc3c2=O)cc1`, the activity change was -6.39%.

On to `Cc1c(Cl)c([N+](=O)[O-])nn1CCCC(=O)NC(C)c1ccccc1` (configuration not stated), for which the activity change was 7.3%.

As for `Cc1ccc(S(=O)(=O)C2C(=O)NC3(C)CC2c2ccccc2O3)cc1` (configuration not stated), the activity change is 6.28%.

On to `CCOC(=O)N1CCN(C(=O)C[C@@H]2C[C@@]3(C(=O)OC)CC(C)(C)CC=C3N(Cc3ccco3)C2=O)CC1`, for which the activity change was -1.81%.

With `CCOC(=O)[C@]12CCCC=C1N(CCC1=CCCCC1)C(=O)[C@H](CC(=O)N1CCOCC1)C2`, the activity change is 8.54%.

As for `CCOc1ccc(C(CCc2ccccc2)NC(=O)c2ccc(OC)c(OC)c2)cc1OCC` (configuration not stated), the activity change was -5.59%.

With `O=C(CN1C(=O)C2C3C=CC(C3)C2C1=O)Nc1nc(-c2ccccn2)cs1` (configuration not stated), the activity change is -80.4% (active).

Turning to `Cc1ccc(S(=O)(=O)N2CCC(N3CCCCCC3)CC2)cc1`, the activity change was -10.2%.

Regarding `C=CCOc1ccccc1/C=N/NC(=O)Cc1ccccc1`, the activity change is -1.77%.

As for `Cc1ccccc1CN1C(=O)CSCC1(C)C(=O)Nc1c(C)cccc1C` (configuration not stated), the activity change was -3.18%.

As for `CCOC(=O)c1ccc(N/C(=N/S(=O)(=O)c2ccccc2)c2ccccc2)cc1`, the activity change is -27.6%.

Take `COc1ccc(/C=N/Nc2ncnc3sc4c(c23)CCCC4)cc1O`: the activity change was -78.1% (active).

Take `CC(C)c1cc(Cn2c3ccccc3c(=O)n2C(C)Cn2cc(C3CC3)nn2)on1` (configuration not stated): the activity change was 4.06%.

Turning to `COc1cccc(-c2ccc3c(c2)S(=O)(=O)c2cccc(C(=O)O)c2C3=O)c1OC`, the activity change was -5.18%.

As to `O=C(NCc1ccccc1)C(c1ccc(F)cc1)N1CCN(C(=O)C2CCCO2)CC1` (configuration not stated), the activity change was 20.6%.

On to `Cc1ccc(S(=O)(=O)NC2CCCCCC2)cc1`, for which the activity change was 8.84%.

As to `Cc1nc2c(OCc3ccc(Cl)cc3Cl)cccn2c1N(C)CC1CC1`, the activity change is -5.16%.

On to `Nc1nonc1-n1nnc(C(=O)N/N=C\c2ccncc2)c1CN1CCCCC1`, for which the activity change is -5.55%.

On to `Cc1ccc(C(=O)Nc2c(-c3ccccc3)[nH][nH]c2=O)cc1`, for which the activity change was 3.7%.

On to `Oc1ccc(Br)cc1/C=N/Nc1ccccn1`, for which the activity change was -77.2% (active).

`CN(C)C=NC(=O)c1cccn1-c1ncc(C(F)(F)F)cc1Cl`: the activity change is 7.6%.

For `COC(=O)c1ccc2nc(-c3cccc(Br)c3)c(Cc3ccccc3C(F)(F)F)n2c1`, the activity change was -10.3%.

`Cc1cc(NC(=O)c2ccccc2C)no1`: the activity change is 9.99%.

As for `O=C(CCN1C(=O)C2C3C=CC(C3)C2C1=O)Nc1ccccc1F` (configuration not stated), the activity change is 2.72%.

Consider `Nc1nnnn1/N=C/c1cccs1`, for which the activity change is 2.77%.

Take `COc1cccc(/C=N/NC(=O)c2[nH]nc3c2CCc2ccccc2-3)c1O`: the activity change is -65.7% (active).

With `Cc1cc(OCc2ccc(C(=O)Nc3ccc(C(=O)O)cc3)o2)ccc1Cl`, the activity change was -9.21%.

On to `O=C(CCCO)N/N=C/c1cc(Br)ccc1O`, for which the activity change is -68.6% (active).

For the compound `COC(=O)[C@]12CCCCC=C1N(Cc1ccco1)C(=O)[C@H](CC(=O)NCC1CCCCC1)C2`, the activity change is 4.18%.

On to `Cn1c(=O)c2c(nc(N/N=C/c3cccs3)n2Cc2ccc(Br)cc2)n(C)c1=O`, for which the activity change is 29.6%.

In the case of `CCCCCc1c(Cc2ccccc2)ncn1CCc1ccccc1OC`, the activity change was 7.11%.

Regarding `CCOc1ccc(NC(=S)N2CCCCCC2)cc1`, the activity change is -13.8%.

Consider `O=C(CN1C(=O)c2cccc3cccc(c23)C1=O)N1CCCCC1`, for which the activity change was 2.22%.

Regarding `Cc1cc(C)nc(N/N=C/c2c(CO)cnc(C)c2O)n1`, the activity change was -75.1% (active).

On to `CN(Cc1cn(Cc2ccc(C(F)(F)F)cc2)nn1)C1CN(Cc2cn(Cc3ccc(C(F)(F)F)cc3)nn2)S(=O)(=O)C1` (configuration not stated), for which the activity change is 3.81%.

On to `Cc1cc(F)ccc1S(=O)(=O)N1CCCOC1CNC(=O)C(=O)NCCC1=CCCCC1` (configuration not stated), for which the activity change was 6.61%.

As for `CCOC(=O)c1c(C)oc2cc(Br)c(OCC(N)=O)cc12`, the activity change was 5.69%.

On to `O=S1(=O)CC(N2CCN(Cc3ccccc3F)CC2)CN1Cc1cn(Cc2cccc(C(F)(F)F)c2)nn1` (configuration not stated), for which the activity change is 1.67%.

Take `COc1ccc(NC(=O)CCCNC(=O)Cn2cnc3sc4c(c3c2=O)CCCC4)cc1OC`: the activity change is -5.21%.

On to `O=C1Nc2ccccc2-n2nnnc2C1N1CCN(c2cccc(C(F)(F)F)n2)CC1` (configuration not stated), for which the activity change is 0.68%.

On to `Cc1nc2ccccc2nc1N/N=C/c1ccc(O)cc1O`, for which the activity change is -69.1% (active).

In the case of `COC(=O)C[C@@H]1C=C[C@@H](NS(=O)(=O)c2cccc(OC)c2)[C@@H](CO)O1`, the activity change was -2.42%.

For `COC(=O)[C@]12CCCCC=C1N(CCC1=CCCCC1)C(=O)[C@H](CC(=O)NCC1CCCCC1)C2`, the activity change is -2.3%.

`O=C(N/N=C/c1ccccc1O)/C(=C/c1ccccc1)CCO`: the activity change was -80.4% (active).

Consider `CCN(CC(=O)NC1CCS(=O)(=O)C1)S(=O)(=O)c1ccccc1` (configuration not stated), for which the activity change was 9.89%.

As to `CC(C)N1C(=O)c2ccccc2NC(=O)C1C(=O)NCc1cccs1` (configuration not stated), the activity change is 0%.

As for `NCCCCCC(=O)N/N=C/c1ccc2nccnc2c1`, the activity change is 4.58%.

With `NN=C(NN=Cc1ccccc1)c1ccccc1`, the activity change is 15.8%.

Consider `Cc1cc(C)c(S(=O)(=O)N(C)CC(=O)NCC2CCCO2)c(C)c1` (configuration not stated), for which the activity change is 3.65%.

As to `COc1ccc(C(=O)Nc2c(N)nc(SCC(=O)Nc3ccc(C(C)=O)cc3)[nH]c2=O)cc1`, the activity change was -14.2%.

As to `COc1cc(/C=N/NC(=O)c2cccnc2)ccc1OC(=O)c1cccc(Br)c1`, the activity change is -6.91%.
